Only some compounds are listed: those with a hit (about 7.4% of all), similar ones and a draw of the others.
3T3 cytotox – cytotoxic compounds in NIH 3T3 cells; AID 1345082; NIH 3T3 viability, CellTiter-Glo ATP luminescence, 48-72 h; 4.3% of 94,000 active; Potency, µM (series often up to 96.7 µM), inactives show at the top dose activity change, negative = cytotoxicity, most hits filed as inhibitors; also: % is scaled to controls: 0 for no effect and ±100 for the full control effect; nearly all actives have a fitted effect of over 55% in size
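Viability of NIH 3T3 cells after 48 or 72 hr compound treatment at 37 °C was assessed by CellTiter-Glo, with luminescence imaged following a 10 min room-temperature step.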
HEK293 viab – reduces viability of HEK-293 SNCA reporter cells; 0.12% of 150,000 active; Potency, µM (series often up to 57.1 µM), inactives show at the highest dose activity change, negative = cytotoxicity, actives largely listed as cytotoxic; HEK-293-SNCA-luc viability, GF-AFC fluorescence, 24 h;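 also: 0% = DMSO-treated cells and -100% = medium-only wells without cells; nearly all actives have a fitted effect of over 30% in size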
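Cytotoxicity counterscreen: after 24 h compound treatment of genome-edited SNCA-luciferase HEK-293 cells, live-cell protease substrate GF-AFC read by fluorescence after 30 min; activity scaled between DMSO (0%) and medium-only (-100%), curves Hill-fitted.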
NPR1 antag – blocks ANP-stimulated signaling of human Npr1 receptor; HEK293 hNpr1 GloSensor cGMP, ANP-stimulated luminescence; AID 1347048; Potency, µM (highest dose often 46.3 µM), for inactives: at the highest dose activity change, negative = inhibition, usual class: inhibitors; 1.6% of 76,000 active; P16066; calls by dose curve; also: % is scaled to controls: 0 for no effect and ±100 for the full control effect; nearly all actives have a fitted effect of over 60% in size
Target sequence (P16066 whole entry, looked up): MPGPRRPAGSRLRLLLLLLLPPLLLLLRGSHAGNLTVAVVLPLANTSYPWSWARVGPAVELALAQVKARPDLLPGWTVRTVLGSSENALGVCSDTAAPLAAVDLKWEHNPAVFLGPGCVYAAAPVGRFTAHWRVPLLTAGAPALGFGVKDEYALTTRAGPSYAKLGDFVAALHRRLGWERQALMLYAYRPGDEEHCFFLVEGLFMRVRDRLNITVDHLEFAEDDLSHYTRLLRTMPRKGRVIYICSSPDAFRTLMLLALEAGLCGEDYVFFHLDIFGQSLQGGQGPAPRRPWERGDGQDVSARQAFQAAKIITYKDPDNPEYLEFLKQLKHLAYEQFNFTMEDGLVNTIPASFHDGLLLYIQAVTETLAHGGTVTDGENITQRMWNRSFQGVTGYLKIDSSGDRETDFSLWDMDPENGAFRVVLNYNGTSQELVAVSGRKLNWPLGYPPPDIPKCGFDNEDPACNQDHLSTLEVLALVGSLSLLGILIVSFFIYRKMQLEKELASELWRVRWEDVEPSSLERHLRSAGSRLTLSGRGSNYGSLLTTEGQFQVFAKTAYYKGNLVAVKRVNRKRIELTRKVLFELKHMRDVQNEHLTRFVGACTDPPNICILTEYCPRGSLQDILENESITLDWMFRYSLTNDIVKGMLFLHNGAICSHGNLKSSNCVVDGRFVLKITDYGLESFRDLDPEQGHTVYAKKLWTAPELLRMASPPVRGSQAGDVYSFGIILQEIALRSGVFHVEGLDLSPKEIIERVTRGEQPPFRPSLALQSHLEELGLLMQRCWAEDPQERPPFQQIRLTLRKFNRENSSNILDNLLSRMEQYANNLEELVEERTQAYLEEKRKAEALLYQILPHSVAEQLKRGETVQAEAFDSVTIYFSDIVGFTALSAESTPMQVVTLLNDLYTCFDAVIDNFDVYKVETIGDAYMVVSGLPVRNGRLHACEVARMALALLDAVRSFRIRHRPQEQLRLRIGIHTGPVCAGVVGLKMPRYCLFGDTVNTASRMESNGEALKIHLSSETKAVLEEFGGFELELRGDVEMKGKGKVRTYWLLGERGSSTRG
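Compound pre-incubated 30 min at room temperature on GloSensor-loaded HEK293 cells stably carrying hNpr1 and the pGS-40F cGMP biosensor. Stimulation uses hNppA at 0.1 nM final; luminescence is taken at baseline and 20 min post-agonist.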
FLuc inh-1 – blocks purified firefly luciferase enzyme activity; P08659; purified P. pyralis luciferase, luminescence, biochemical; Potency, µM (doses to about 115 µM), most hits filed as inhibitors; 2.5% of 76,000 active; AID 1347043; also: % is scaled to controls: 0 for no effect and ±100 for the full control effect; nearly all actives have a fitted effect of over 65% in size
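Purified P. pyralis luciferase (10nM final) in 50mM Tris acetate pH 7.5, 10mM Mg acetate, 0.01% Tween-20, 0.05% BSA with 10uM D-luciferin and 10uM ATP. Compounds titrated qHTS. Luminescence imaged on CCD.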
SNCA expr inhib – inhibitors of alpha-synuclein (SNCA) gene expression | HEK-293 SNCA-luciferase knock-in, luminescence, 24 h | Potency, µM (highest dose often 57.2 µM), inactives show at the highest dose activity change, negative = inhibition, usual class: inhibitors | 0.17% of 140,000 active;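 also: plate controls were DMSO cells for no effect and cell-free wells for full effect; nearly all actives have a fitted effect of over 45% in size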
HEK293 tox – cytotoxic compounds in HEK 293 cells. HEK 293 viability, ATP luminescence (CellTiter-Glo), 48-72 h. Potency, µM (doses to about 115 µM), for inactives: at the top dose activity change, negative = cytotoxicity, usual class: inhibitors. 6.6% of 94,000 active; also: % is scaled to controls: 0 for no effect and ±100 for the full control effect; nearly all actives have a fitted effect of over 60% in size
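Read-out: CellTiter-Glo ATP luminescence. Cells: HEK 293, 250 cells/well. Exposure: 48 or 72 hr, 37 degree Celsius.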
FLuc SDR -ATP – firefly luciferase binding stabilization, ATP absent; 7.8% of 1,300 active; AID 1963318; Potency, µM (series often up to 32.7 µM), inactives show at the top dose activation (signal gain), hits mostly activators; Purified FLuc-C-HiBiT, Nano-Glo HiBiT luminescence, no ATP; shares compounds with FLuc inh-1; also: nearly all actives have a fitted effect of over 55% in size
FLuc SDR ATP – binders stabilizing firefly luciferase, plus ATP | shares compounds with FLuc inh-1 | purified FLuc-C-HiBiT + ATP, HiBiT complementation luminescence | Potency, µM (series often up to 32.7 µM), inactives show at the top dose activation (gain of signal), usual class: activators | 8.7% of 1,300 active;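 also: signal reports ligand binding via conformational change of the enzyme rather than luciferase catalysis; % of control where 0% means no effect; nearly all actives have a fitted effect of over 55% in size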
FLuc inh-2 – blocks firefly luciferase enzymatic activity. purified FLuc-C-HiBiT enzyme, luciferin luminescence. 42% of 1,300 active. Potency, µM (series often up to 32.7 µM), inactives show at the highest dose activity change, negative = inhibition, most hits filed as inhibitors. shares compounds with FLuc inh-1; also: % is scaled to controls: 0 for no effect and ±100 for the full control effect; nearly all actives have a fitted effect of over 70% in size
Numbers without * were called inactive; i = inactive; ? = inconclusive; nt = not tested or not shown; [ ] = another dose, or the depositor's remark. Unless noted, calls follow the shape of the dose curve; as a rule, active = well fitted curve in the direction sought with a large enough effect; inconclusive = small, poorly fitted or top-dose-only effect, or another doubt; inactive = no such curve, though single readings can be large; an effect the other way counts as inactive or inconclusive. Potency is read from the fitted curve at half-maximal effect.

SMILES	3T3 cytotox	HEK293 viab	NPR1 antag	FLuc inh-1	SNCA expr inhib	HEK293 tox	FLuc SDR -ATP	FLuc SDR ATP	FLuc inh-2
CCN1CCN(C(=O)c2cn3cc(-c4ccc(OC)cc4)sc3n2)CC1	?	-9%	nt	nt	-4%	?	nt	nt	nt
O=C(O)c1ccc(-c2noc(-c3ccccc3Cl)n2)cc1	nt	nt	nt	nt	nt	nt	30%	1.6µM*	1.1µM*
COc1ccccc1-c1cc(C(=O)NCC2CC2)c2cnn(C)c2n1	-28%	nt	nt	nt	nt	-8%	nt	nt	nt
CCOC(=O)CNC(=O)N1CC2(CCCCC2)CC1COc1ccc(OC)cc1 (stereo not given)	-29%	-1%	nt	nt	5%	-26%	nt	nt	nt
CCCSc1ncc(Cl)c(C(=O)N(Cc2ccccc2)c2ccc(OC)cc2)n1	nt	2%	nt	nt	?	nt	nt	nt	nt
O=C(O)c1ccc(-c2noc(-c3ccccc3C(F)(F)F)n2)cc1	nt	nt	nt	nt	nt	nt	14%	?	?
O=C(Nc1ccc([C@H]2OCC(=O)N(C3CCOCC3)[C@@H]2CO)cc1)c1ccc(C(F)(F)F)cc1	-18%	3%	0%	10µM*	67%	-5%	?	15%	?
O=C(NCC1CCCCC1)C1CCCN(c2ccnc3ccnn23)C1 (stereo not given)	?	-22%	nt	nt	7%	?	nt	nt	nt
CNC(=O)c1cc(C)nc2onc(C3CCCN3C(=O)c3ccccc3F)c12 (stereo not given)	-23%	nt	nt	nt	nt	-1%	nt	nt	nt
CC1=C[C@@H](CNC(=O)c2cccnc2)[C@H](C(C)C)C[C@H]1Cc1nc2ccc(F)cc2[nH]1	?	-24%[87.6 µM]	-4%[70.6 µM]	i	?	?	nt	nt	nt
CN1c2cc(C(=O)Nc3ccc4c(c3)OCCO4)ccc2C(=O)N2CCCC21 (stereo not given)	?	-19%[12.5 µM]	-12%	14µM*	43%	-27%	28%	?	7.9µM*
O=C(Nc1ccccc1-c1nc2ccccc2s1)c1ccccc1F	nt	nt	nt	nt	nt	nt	10%	9%	-6%
O=C(NC1CCCN(c2cc(-c3ccc(F)cc3)[nH]n2)C1)c1ccc2ncccc2c1 (stereo not given)	?	-14%	-19%	4.5µM*	2%	?	-3%	-3%	8.8µM*
Cc1ccc(OCc2nc(C3CCCN3C(=O)NCC(C)C)no2)cc1 (stereo not given)	-22%	8%	nt	nt	45%	-12%	nt	nt	nt
Brc1ccccc1-n1ncc2c1ncn1nc(Cc3ccccc3)nc21	nt	-4%	nt	nt	182%	nt	16%	10%	-11%
CCOC(=O)c1ccc(NC(=O)N2CCc3c(nc4cc[nH]n4c3=O)C2)cc1	i	9%	1%	i	6%	9%	nt	nt	nt
OC1CCN(c2ncnc3c2cnn3-c2ccccc2)CC1	nt	nt	nt	nt	nt	nt	25%	?	?
CCn1ncc(NC(=O)Cn2ncc3cc(-c4ccc(C)cc4F)ccc32)n1	-65%	-21%	?	14µM*	39%	-54%	20%	13%	?
O=C(NCC(F)(F)F)C1CCN(c2nccc(Nc3ccccc3Cl)n2)CC1	?	0%[12.5 µM]	nt	nt	-13%	?	nt	nt	nt
CCn1cnnc1CC1CCN(C(=O)c2cc(-c3ccc(C)c(C)c3)nc3ccccc23)CC1	40µM*	-16%	-16%	7.9µM*	44%	?	?	?	2.8µM*
COc1ccc(-c2ccccc2C(=O)N2CCC(NC(=O)c3ccccc3C)CC2)nn1	5%	nt	nt	nt	nt	3%	nt	nt	nt
C/C=C/CN1C[C@@H](NC(=O)c2cccc(N(C)C)c2)C[C@H]1C(=O)NCC	-10%	?	7%	i	28%	-15%	nt	nt	nt
Cc1nnc2ccc(N3CCN(C(=O)NC(C)C)CC3)nn12	-19%[138 µM]	nt	nt	nt	nt	i	nt	nt	nt
NC(=O)C1CCN(c2ncnc3c2cnn3-c2cccc(Cl)c2)CC1	nt	7%	nt	nt	41%	nt	17%	12%	-18%
CCOP(=O)(Cc1ccc(-c2nc3ccccc3s2)cc1)OCC	nt	nt	nt	nt	nt	nt	17%	15%	?
SMILES	3T3 cytotox	HEK293 viab	NPR1 antag	FLuc inh-1	SNCA expr inhib	HEK293 tox	FLuc SDR -ATP	FLuc SDR ATP	FLuc inh-2
CCCC1(CO)CCCN(Cc2cc(-c3ccc(C)cc3)no2)C1 (stereo not given)	?	-1%	-12%	?	69%	?	nt	nt	nt
CNC(=O)[C@@H]1CN2CCN(C(=O)CC3CCCC3)C[C@@H]2[C@H]1c1ccccc1	?	nt	nt	nt	nt	-21%	nt	nt	nt
CC1(c2ccccc2)N(Cc2cccnc2)C(=O)OC12CCN(Cc1ccccc1)CC2 (stereo not given)	?	?	-27%[70.6 µM]	i	-13%[87.6 µM]	?	nt	nt	nt
CC(C)c1ccc(N2C(=S)N[C@H]3[C@@H](O)[C@H](O)C[C@@H](C(=O)N(C)Cc4ccccc4)[C@H]32)cc1	35µM*	-8%	-25%	3.2µM*	76%	40µM*	10%	11µM*	11µM*
COc1ccc(-c2[nH]nc3ncc(-c4cccc(CO)c4)nc23)c(C)c1	?	-15%[87.6 µM]	-1%[70.6 µM]	i	-1%[87.6 µM]	?	nt	nt	nt
O=C(Nc1nn(-c2cccc(F)c2)c2cccc(N3CCOCC3)c12)C1CCC1	?	-2%	?	7.9µM*	133%	45µM*	?	11%	?
CNc1ccc(-c2nc3ccccc3s2)cc1	nt	nt	nt	nt	nt	nt	1.8µM*	1.1µM*	0.078µM*
CC(=O)Nc1cccc(C(=O)NCCn2ccn3nc(-c4ccc(C)cc4C)cc3c2=O)c1	?	-15%	-19%	5µM*	49%	40µM*	31%	?	9.9µM*
Cn1ncc2c(C(=O)NC3CCC3)cc(-c3ccccc3F)nc21	?	nt	nt	nt	nt	-23%[172 µM]	nt	nt	nt
COc1ccc(-c2cc(N3CCCC(NC(=O)c4ccc(OC)cc4OC)C3)n[nH]2)cc1 (stereo not given)	?	?	-12%	13µM*	38%	45µM*	21%	14%	?
COc1cc(Nc2ncncc2-c2nc(-c3ccccc3)no2)cc(OC)c1OC	-23%	9%	-20%	i	-24%	-5%	nt	nt	nt
CC1CCCN(c2ncnc3c2cnn3-c2ccccc2)C1 (stereo not given)	nt	nt	nt	nt	nt	nt	2.5µM*	?	0.44µM*
COc1ccc(-c2ccccc2C(=O)NCC(F)F)nn1	-9%[138 µM]	nt	nt	nt	nt	0%[172 µM]	nt	nt	nt
Cc1cnc(CC2CCN(C(=O)Nc3ccc4c(c3)OCCO4)C2)n1C1CC1 (stereo not given)	-17%	-3%	nt	nt	3%	-3%	nt	nt	nt
O=C(c1ccoc1)N1CCC(OCCOc2ccccc2)CC1	-26%	-6%	nt	nt	?	-30%	nt	nt	nt
